In the library only some 19% were active in any assay of this set; here they are far more common.
Chronic BCR inh: blocks chronic active B-cell receptor signaling; ABC-DLBCL IkBa-CBG/CBR reporter, luminescence ratio, 4 h; Potency, µM (doses to about 46.1 µM), for the others: at the highest dose activity change, negative = inhibition, actives largely listed as inhibitors; 0.05% of 340,000 active; active means well fitted inhibition curve with a large enough effect in the signal ratio, with a control signal flat, not every such curve was filed as active; inconclusive means small, poorly fitted or top-dose-only effect, or effect the other way, or a change in a side signal; the % refers to the signal ratio;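 further: potency means the concentration at half of the fitted maximal effect; plate controls were basal doxycycline-induced cells for no effect and cells given 10 µM MG132 for full effect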
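Concentration-response series (up to 46 uM) were applied to TMD8 dual-reporter cells for 4 h at 37C with doxycycline. Green/red ratio, after filter-overlap correction, defined %Activity; red signal alone was normalised to basal cells and zero luminescence.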
IL-1B inflam inh: inhibitors of inflammasome signaling (IL-1 beta secretion); THP-1 LPS/ATP IL-1B secretion, AlphaLISA, 16 h; stronger effect = lower value; AID 743279; activity change, % at 57.5 µM; 4.7% of 360,000 active; in the data active means activity change below about -50%; inconclusive means mostly about -30% to -49%; further: on the % scale 0 is the no-effect control and ±100 the full control effect
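Secreted IL-1B measured by AlphaLISA bead assay after 16 h compound exposure of THP-1 cells; compounds (final up to 57.5 uM) added 1 h before LPS (250 ng/mL) and ATP (1.25 mM) stimulation; lower signal means less secretion.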
TDP1 cell CPT: growth inhibition of DT40 Tdp1-/-;hTDP1 cells with camptothecin (screen for TDP1 inhibitors) | chicken DT40 Tdp1-/-;hTDP1 cells + 20 nM CPT, ATP luminescence, 48 h | Potency, µM (series often up to 46.2 µM), inactives show top-dose activity change, negative = growth inhibition, hits mostly inhibitors | 12% of 420,000 active | AID 686979; further: potency means the concentration at half of the fitted maximal effect; on the % scale 0 is the no-effect control and ±100 the full control effect; nearly all actives have a fitted effect of over 55% in size
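Chicken DT40 Tdp1-/- cells stably complemented with human TDP1 were seeded at 400 cells/well in medium containing 20 nM camptothecin, exposed to pin-transferred compounds, and grown at 37 °C for at least 48 hr. Viability was read as ATP luminescence.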
DT40 TDP1 no CPT: qHTS for Inhibitors of human tyrosyl-DNA phosphodiesterase 1 (TDP1): qHTS in cells in absence of CPT; AID 686978, 2013; 15% of 420,000 active; Potency, µM (top dose mostly 46.2 µM), for the others: top-dose activity change, negative = growth inhibition, usual class: inhibitors; DT40 Tdp1-/- hTDP1 cells, no CPT, ATP luminescence, 48 h; further: potency means the concentration at half of the fitted maximal effect; on the % scale 0 is the no-effect control and ±100 the full control effect; nearly all actives have a fitted effect of over 55% in size
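Stably hTDP1-transfected Tdp1-null chicken DT40 cells were treated with library compounds minus camptothecin and grown for at least 48 hr at 37 °C, after which cellular ATP was quantified by luminescence.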
SW480 rerep: inducers of DNA re-replication in SW480 colon cancer cells | SW480 DNA re-replication, Hoechst DNA content imaging, 48 h | Potency, µM (series often up to 46.1 µM), for inactives: at the highest dose re-replication activation, hits mostly activators | 1.8% of 340,000 active | AID 624297; further: potency means the concentration at half of the fitted maximal effect; % of control where 0% means no effect; nearly all actives have a fitted effect of over 55% in size
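SW480 cells exposed to compounds for 48 hr at 37 C, 5% CO2, then Hoechst-stained 40 min. Nuclear DNA content imaged by fluorescence scanning (405 nm excitation, 500-530 nm emission); re-replication scored as increased high-intensity nuclei.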
MCF10A rereplic: DNA re-replication induction in MCF 10a cells; MCF 10A DNA re-replication, Hoechst nuclear intensity, 48 h; Potency, µM (doses to about 46.1 µM), inactives show at the highest dose activity, positive = re-replication, actives largely listed as activators; 2.9% of 350,000 active; further: potency means the concentration at half of the fitted maximal effect; % of control where 0% means no effect; nearly all actives have a fitted effect of over 50% in size
Numbers without * were called inactive; i = inactive; ? = inconclusive; / = no result given; [ ] = another dose, or the depositor's remark. Unless noted, the call rests on the fitted dose curve; in most records, active means well fitted curve in the direction sought with a large enough effect; inconclusive means small, poorly fitted or top-dose-only effect, or another doubt; inactive means no such curve, though single readings can be large; an effect the other way counts as inactive or inconclusive.

SMILES	Chronic BCR inh	IL-1B inflam inh	TDP1 cell CPT	DT40 TDP1 no CPT	SW480 rerep	MCF10A rereplic
N#CCCn1cc(/C=N/NC(N)=S)c(-c2ccc(-c3ccccc3)cc2)n1	?	0	?	4.1µM*	?	?
Cc1ccc(-c2cc(C(=O)Nc3ccc(SC(F)F)cc3)no2)cc1F	/	/	?	-24%	/	/
COc1cc(/C=C/C=C2/CC/C(=C/C=C/c3ccc(O)c(OC)c3)C2=O)ccc1O	/	-92*	2.3µM*	2.6µM*	?	?
CC1CCCCC1N1CN=C(Nc2nc3ccccc3s2)NC1 (centres undefined)	-13%	29	21µM*	?	0%	6%
COc1ccc(C(=O)Nc2cc(C(=O)c3ccccc3)c(C)oc2=O)cc1	5%	-11	13µM*	10µM*	?	?
COc1ccccc1CCc1nc2ccccc2n1C1CCN(C(=O)c2cc(C)nn2C)CC1	/	/	1%[9.04 µM]	5%	/	/
CCOc1ccc(OCC)c(NC(=O)c2nnn(Cc3cc(Br)ccc3OC)c2N)c1	/	/	-7%	-20%	/	/
Cc1ccc(S(=O)(=O)NCCC(=O)N2CCN(C/C=C/c3ccccc3)CC2)cc1	1%	22	?	15µM*	-4%	4%
CCn1cc(C(=O)O)c(=O)c2cc(F)c(N3CCN(C(=S)NC(=O)c4ccc(F)cc4)CC3)cc21	0%	17	?	?	-76%	13%
Cc1ccc(S(=O)(=O)NCCC(=O)Nc2cccc(Cl)c2)cc1	-1%	-16	-9%	0%	0.29µM*	0%
Cc1cccc(-c2c3c(=O)n(C)c(=O)n(C)c3cn2-c2ccccc2O)c1	?	28	?	-22%	-4%	7%
COc1cc(-c2nnc(-c3cc(OC)c(OC)c(OC)c3)o2)cc(OC)c1OC	-9%	-2	1.8µM*	2.1µM*	-7%	1%
CC1=C(C(=O)Nc2ccccc2)C(c2ccccc2C)n2nc(SCC(=O)c3ccc(C)cc3)nc2N1 (centres undefined)	1%	/	5.8µM*	18µM*	/	/
CC(CNS(=O)(=O)c1ccc2c(c1)NC(=O)CCS2)c1ccccc1 (centres undefined)	-1%	11	-28%	-24%	-19%	-1%
CCOC(=O)C(=O)Cc1nc(OCc2ccccc2)cc(OCc2ccccc2)n1	/	7	-1%	-12%	15%	?
O=C(c1cc(COc2c(F)cccc2F)on1)N1CCN(C2CCCCC2)C(=O)C1	2%	20	?	?	-7%	16%
NNc1nc(-c2ccccc2)nc(-c2ccccc2)c1Br	/	-2	?	8.2µM*	?	1%
Cc1nc(CCNC(=O)C2CCC(=O)N(Cc3ccc(Cl)cc3)C2)sc1C (centres undefined)	?	-2	-5%	2%	-22%	0%
CCCc1c(O)nc(SC2CC(=O)N(c3ccc(C)c(Cl)c3)C2=O)[nH]c1=O (centres undefined)	/	3	2%	-20%	-4%	-1%
COc1ccc(Cn2nnnc2C(c2ccc(N(C)C)cc2)N2CCC(C(N)=O)CC2)cc1 (centres undefined)	-4%	-9	2%	-8%	-20%	6%
Cc1cc(C)cc(NC(=O)c2oc3ccccc3c2COc2ccccc2)c1	3%	-4	?	21µM*	1%	?
Cc1ccccc1C(=O)Nc1ccccc1C(=O)NCc1ccccc1	?	-12	?	18µM*	-3%	?
CC(=O)Nc1ccc(S(=O)(=O)NCC2CCC(C(=O)NCc3ccccc3Cl)CC2)cc1 (centres undefined)	4%	/	-13%	-11%	/	/
CCCCCCNC(=O)c1c(O)c2cccc3c2n(c1=O)CCC3	?	21	?	29µM*	-6%	15%
COc1ccc(NC(=S)NCCc2c[nH]c3ccccc23)cc1	-2%	-17	?	?	5%	?
SMILES	Chronic BCR inh	IL-1B inflam inh	TDP1 cell CPT	DT40 TDP1 no CPT	SW480 rerep	MCF10A rereplic
COc1ccc(CCC(=O)O)cc1OC	-1%	4	-16%	-22%	-5%	0%
CC(CC(=O)O)Nc1ccccc1O (centres undefined)	?	-18	21µM*	?	-12%	-5%
COc1ccc(-c2cc(C(C)=O)c(C)n2CCC(=O)Nc2cc(Cl)ccc2C)cc1	?	/	21µM*	18µM*	/	/
CC(C)Cc1nc2ccccc2n1CCc1ccccc1	2%	0	23µM*	?	-5%	14%
Cc1ccc(OCCOCCn2ccnc2)c(Br)c1	?	-10	-26%	23µM*	-6%	-2%
CCCN1CCN(CCCNC(=O)CN2C(=O)c3cccnc3Oc3ccc(Cl)cc32)CC1	-1%	?	-11%	16%	-1%	2%
CC(C)(C)NCC(O)CON=C1c2ccccc2-c2ccccc21 (centres undefined)	?	-98*	21µM*	?	?	?
O=C(c1ccccc1)c1c2c(cc3sc4ccccc4[n+]13)-c1cccc3cccc-2c13	?	-108*	4.6µM*	2.3µM*	8%	?
Cc1ccccc1CS(=O)(=O)c1cn(CC(=O)N2CCC(C)CC2)c2ccccc12	6%	0	-109%	13µM*	-4%	15%
CC(C)C(=O)Nc1nnc(NC(=S)Nc2ccccc2)s1	?	-17	?	?	2%	2%
